The campaign covered roughly 5,500 compounds. About 2,000 (36%) were called active. Another 18% or so got no clear call; they are omitted. No stated cut-off is given here; in the data, active means normalized growth mostly below about 0.91 (no sharp cut-off); inconclusive means no clear call, values can overlap the other calls; inactive means mostly above about 0.92. Some of the results follow.
Test: chemical genetic growth profiling, strain panel (AID 1159580);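 further: tested at 20 µM; growth read once vehicle control cultures reached saturation at 30 °C; 1 = growth at the plate median or of vehicle wells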
Conditions: growth OD
[1] = S. cerevisiae deletion strains, locus YAL013W, strain DEP1, stronger effect = lower value
[2] = S. cerevisiae deletion strains, locus YBR229C, strain ROT2, stronger effect = lower value
[3] = S. cerevisiae deletion strains, locus YDL101C, strain DUN1, stronger effect = lower value
[4] = S. cerevisiae deletion strains, locus YDL134C, strain PPH21, stronger effect = lower value
[5] = S. cerevisiae deletion strains, locus YDR150W, strain NUM1, stronger effect = lower value
[6] = S. cerevisiae deletion strains, locus YEL061C, strain CIN8, stronger effect = lower value
[7] = S. cerevisiae deletion strains, locus YGR078C, strain PAC10, stronger effect = lower value
[8] = S. cerevisiae deletion strains, locus YHR030C, strain SLT2, stronger effect = lower value
[9] = S. cerevisiae deletion strains, locus YHR087W, strain rtc3, stronger effect = lower value
[10] = S. cerevisiae deletion strains, locus YJL187C, strain SWE1, stronger effect = lower value
[11] = S. cerevisiae deletion strains, locus YJR043C, strain POL32, stronger effect = lower value
[12] = S. cerevisiae deletion strains, locus YJR075W, strain HOC1, stronger effect = lower value
[13] = S. cerevisiae deletion strains, locus YLR039C, strain RIC1, stronger effect = lower value
[14] = S. cerevisiae deletion strains, locus YLR058C, strain SHM2 (second series), stronger effect = lower value
[15] = S. cerevisiae deletion strains, locus YLR085C, strain ARP6, stronger effect = lower value
[16] = S. cerevisiae deletion strains, locus YLR262C, strain YPT6, stronger effect = lower value
[17] = S. cerevisiae deletion strains, locus YML094W, strain GIM5, stronger effect = lower value
[18] = S. cerevisiae deletion strains, locus YMR219W, strain ESC1, stronger effect = lower value
[19] = S. cerevisiae deletion strains, locus YMR263W, strain SAP30, stronger effect = lower value
[20] = S. cerevisiae deletion strains, locus YNL153C, strain GIM3, stronger effect = lower value
[21] = S. cerevisiae deletion strains, locus YNL298W, strain CLA4 (second series), stronger effect = lower value
[22] = S. cerevisiae deletion strains, locus YNL322C, strain KRE1, stronger effect = lower value
[23] = S. cerevisiae deletion strains, locus YNR030W, strain Alg12, stronger effect = lower value
[24] = S. cerevisiae deletion strains, locus YPL055C, strain LGE1, stronger effect = lower value
[25] = S. cerevisiae deletion strains, locus YPL241C, strain CIN2, stronger effect = lower value
[26] = S. cerevisiae deletion strains, locus YPR135W, strain CTF4, stronger effect = lower value
[27] = S. cerevisiae strains, strain wild type, stronger effect = lower value
[28] = S. cerevisiae deletion strains, locus YCL061C, strain MRC1, stronger effect = lower value
[29] = S. cerevisiae deletion strains, locus YGR229C, strain SMI1, stronger effect = lower value
[30] = S. cerevisiae deletion strains, locus YKL190W, strain CNB1, stronger effect = lower value
[31] = S. cerevisiae deletion strains, locus YOL006C, strain TOP1, stronger effect = lower value
[32] = S. cerevisiae deletion strains, locus YMR307W, strain GAS1, stronger effect = lower value

Measured: normalized growth

CC(C)(C)c1nc(N)sc1Br
inactive: [1] 1 | [2] 0.998 | [3] 1.04 | [4] 0.986 | [5] 0.993 | [6] 1.02 | [7] 1 | [8] 0.98 | [9] 1.01 | [10] 1 | [11] 1.01 | [12] 1.01 | [13] 0.932 | [14] 1 | [15] 0.985 | [16] 0.951 | [17] 0.965 | [18] 1.01 | [19] 0.993 | [20] 1.02 | [21] 0.981 | [22] 1.01 | [23] 1 | [24] 0.984 | [25] 0.995 | [26] 0.868 | [27] 1

CN1c2ccccc2C(=O)NC1c1cc(Br)cs1 (centres undefined)
inactive: [1] 1.02 | [2] 0.996 | [28] 1.02 | [3] 0.996 | [4] 1.01 | [5] 0.996 | [6] 0.997 | [7] 1 | [29] 0.998 | [8] 0.99 | [9] 1.01 | [11] 1.02 | [12] 0.993 | [30] 1.01 | [13] 1.07 | [14] 1.01 | [15] 1.06 | [16] 1.06 | [17] 1.01 | [18] 1.01 | [19] 1.01 | [20] 1 | [21] 1.04 | [22] 0.996 | [23] 1.03 | [31] 1.06 | [24] 1.01 | [25] 0.996 | [26] 0.969 | [27] 1.03

Cc1ccc(CS/C(N)=N\N)cc1
inactive: [1] 0.993 | [2] 0.996 | [28] 0.98 | [3] 0.97 | [5] 0.95 | [6] 1 | [7] 1 | [29] 0.978 | [8] 0.836 | [9] 0.983 | [10] 0.995 | [11] 0.978 | [12] 1.02 | [30] 0.982 | [13] 0.846 | [14] 0.99 | [15] 0.952 | [16] 0.889 | [17] 1.01 | [18] 0.989 | [19] 0.976 | [32] 1.05 | [20] 0.979 | [21] 0.963 | [22] 0.999 | [23] 0.976 | [31] 0.854 | [24] 0.967 | [25] 0.969 | [26] 0.907

N=C(N)SCCc1cccc(CCSC(=N)N)c1
inactive: [1] 0.957 | S. cerevisiae deletion strains, locus YAL040C, strain CLN3, stronger effect = lower value 1.05 | S. cerevisiae deletion strains, locus YCL061C, strain MRC1 (second series), stronger effect = lower value 0.984 | S. cerevisiae deletion strains, locus YDR363W, strain ESC2, stronger effect = lower value 0.997 | S. cerevisiae deletion strains, locus YER002W, strain NOP16, stronger effect = lower value 1.02 | [7] 0.992 | [32] 1.01 | [20] 1.16 | S. cerevisiae deletion strains, locus YNL175C, strain NOP13, stronger effect = lower value 1.02 | S. cerevisiae deletion strains, locus YNL197C, strain WHI3, stronger effect = lower value 0.981 | S. cerevisiae deletion strains, locus YNL224C, strain SQS1, stronger effect = lower value 1.05 | [22] 0.975 | S. cerevisiae deletion strains, locus YOR083W, strain WHI5 (second series), stronger effect = lower value 0.963

Cc1ccc(CSC(=N)N)cc1
inactive: [1] 1.01 | [2] 0.994 | [28] 1.01 | [3] 0.994 | [4] 1 | [5] 0.998 | [6] 0.976 | [7] 1.02 | [8] 0.995 | [9] 0.988 | [11] 1 | [12] 0.973 | [30] 1.01 | [13] 1.01 | [14] 1.01 | [15] 1.01 | [16] 1 | [17] 0.977 | [18] 1 | [19] 1.01 | [20] 0.999 | [21] 1 | [22] 0.995 | [31] 1.03 | [24] 1.01 | [26] 1.01 | [27] 1.01
active: [23] 0.0939 | [25] 0.149

CC1(C)CCC(C(C)(C)O)CC1
active: [10] 0.838
inactive: [1] 0.988 | [2] 1.01 | [28] 0.999 | [3] 1 | [5] 0.985 | [6] 1.03 | [7] 1.02 | [29] 0.991 | [8] 1.02 | [9] 1.02 | [11] 0.988 | [12] 1 | [30] 0.992 | [13] 0.978 | [14] 0.995 | [15] 1.04 | [16] 0.939 | [17] 1.04 | [18] 0.998 | [19] 1.01 | S. cerevisiae deletion strains, locus YNL128W, strain TEP1, stronger effect = lower value 0.99 | [20] 1.01 | [21] 0.994 | [22] 0.994 | [23] 1.01 | [31] 0.984 | [24] 1.01 | [25] 1.04 | [26] 0.989

From PubChem BioAssay AID1159580 (chemical genetic matrix, 2015)
